This is a sample that favours compounds with a hit; in the whole collection about 6.7% have one here.
Pf Dd2 growth: P. falciparum Dd2 growth inhibitors, primary screen, SYBR Green fluorescence, single dose replicates. 72 h; stronger effect = lower value. activity change, % at 10 µM. hit rate 2.3% among 94,000; in the data active = activity change below about -80%; inconclusive = no clear call, values can overlap the other calls
C diff HTS: C. difficile growth inhibitors, primary screen, HTS; Clostridium difficile clinical isolate growth, OD600, 24 h; stronger effect = lower value; AID 1259249, 2017; hit rate 0.25% among 86,000; growth activity, negative = inhibition, % at 16 µg/mL (by protocol);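 active = mean growth activity at or below -80% and every replicate also at or below -80%; inconclusive = mean at or below -80% but some replicate above -80%; inactive = mean growth activity above -80%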;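 note: 0% = DMSO wells and -100% = levofloxacin 16 µg/mL wells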
T cruzi growth-1: T. cruzi intracellular proliferation inhibitors, primary screen, cell-based, beta-gal Tulahuen parasites, NIH3T3 host, luminescence. T. cruzi beta-gal in NIH3T3, GalScreen luminescence, 90 h. inhibition, % at 8.34 µM. hit rate 5.9% among 77,000. AID 624255, 2012;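 active = mean inhibition above about 93%, with at least 55% of replicates each passing it, limit read from the data, passing the limit was not always enough; inconclusive = only one of those two conditions holds; inactive = neither condition holds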
T cruzi growth-2: T. cruzi intracellular proliferation inhibitors, confirmation, cell-based, NIH3T3 host, beta-gal parasite, luminescence, cherry-pick | shares compounds with T cruzi growth-1 | T. cruzi beta-gal in NIH3T3, GalScreen luminescence, 90 h | inhibition, % at 8.35 µM | hit rate 72% among 5,600;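 active = mean replicate inhibition above about 95% and at least 55% of replicates individually reaching it, limit read from the data; inconclusive = only one of the two criteria is met; inactive = neither criterion is met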
T cruzi growth-3: inhibitors of intracellular T. cruzi replication, confirmation, NIH3T3 host cells, beta-gal parasites, cherry-pick, set 2. shares compounds with T cruzi growth-1. T. cruzi beta-gal in NIH3T3, GalScreen luminescence, 90 h. inhibition, % at 2.09 µM. hit rate 21% among 5,600;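 active = mean inhibition above about 95%, with at least 55% of replicates also reaching it, limit read from the data; inconclusive = meets just one of the two conditions; inactive = meets neither condition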;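 note: plate controls were neutral control median for no effect and positive control median for full effect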
3T3 cytotox: cytotoxicity in mouse NIH/3T3 fibroblasts, confirmation, cytotoxicity control for T. cruzi proliferation inhibitor project, cell-based, cherry-pick, single point. shares compounds with T cruzi growth-1. NIH/3T3 viability, CellTiter-Glo ATP luminescence, 90 h. cytotoxicity (signal decrease), % at 8.35 µM. hit rate 14% among 5,600;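 active = mean signal decrease across replicates above about 35% based on untreated-well scatter, with enough replicates individually passing, limit read from the data; inconclusive = no rule stated though some were filed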;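 note: 0% = median of neutral control wells and 100% = median of positive control wells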
NIH3T3 tox 2: NIH/3T3 fibroblast cytotoxicity, confirmation, cytotoxicity control, cell-based, cherry-pick, single point, set 2 | shares compounds with T cruzi growth-1 | NIH/3T3 viability, CellTiter-Glo ATP luminescence, 90 h | inhibition, % at 24.9 µM | hit rate 56% among 5,600 | AID 651744, 2012;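 active = mean loss of cell viability signal at or above a set limit, and enough replicates individually reaching it; inconclusive = meets only the mean limit or only the replicate share; inactive = meets neither condition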;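 note: 0% = median of neutral control wells and 100% = median of positive control wells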
Numbers without * were called inactive; ? = inconclusive; · = no result shown; ! = not active in a repeat.

SMILES	Pf Dd2 growth	C diff HTS	T cruzi growth-1	T cruzi growth-2	T cruzi growth-3	3T3 cytotox	NIH3T3 tox 2
C[C@H](CO)N1C[C@H](C)[C@@H](CN(C)C(=O)c2ccccc2)Oc2cc(/C=C/c3ccccc3)ccc2S1(=O)=O	-69	-4	?	104*	59	6	43*
C[C@H]1CN([C@@H](C)CO)C(=O)c2c(c3ccccc3n2C)-c2ccccc2CO[C@@H]1CN(C)S(=O)(=O)c1ccsc1	-80*	4	114*	107*	57	1	9
C/C=C/c1ccc2c(c1)O[C@H](CN(C)C(=O)c1ccc3c(c1)OCO3)[C@@H](C)CN([C@@H](C)CO)S2(=O)=O	-42	-3	50	·	·	·	·
C[C@H]1CN([C@@H](C)CO)S(=O)(=O)c2ccc(C3=CCCC3)cc2O[C@@H]1CN(C)C(=O)C1CCCCC1	-24	-10	105*!	102*!	71	-6	57*!
CCNC(=O)[C@@H]1[C@@H](CO)[C@@H]2Cn3c(ccc(/C=C/c4ccccc4)c3=O)[C@H]1N2C(=O)C1CCCC1	21	0	·	·	·	·	·
O=C(Nc1ccccc1)N1CCCCN2[C@@H](CO)[C@H](c3ccc(C#Cc4ccccc4)cc3)[C@@H]2C1	-74	-69	68	·	·	·	·
N#C[C@@H]1[C@@H](c2ccc(-c3ccccc3)cc2)[C@H](CO)N1C(=O)Cc1ccccc1	-25	2	84	·	·	·	·
COc1cccc(-c2ccc(C3[C@@H]4CN(Cc5ccccn5)C[C@H]3N4)cc2)c1 (stereo partly drawn)	-69	13	·	·	·	·	·
C[C@H](CO)N1C[C@H](C)[C@H](CN(C)C(=O)c2ccc3c(c2)OCO3)Oc2cc(/C=C/c3ccccc3)ccc2S1(=O)=O	-83*	1	106*	104*	92	19	27*
COc1ccc(NC(=O)N(C)C[C@H]2Oc3ccc(NC(=O)Nc4ccc(F)cc4)cc3C(=O)N([C@@H](C)CO)C[C@H]2C)cc1	-4	-2	-7	·	·	·	·
C[C@H](NC(=O)C[C@H]1C=C[C@@H](NC(=O)CN2CCOCC2)[C@H](CO)O1)c1ccccc1	17	·	50	·	·	·	·
C[C@H]1CN([C@@H](C)CO)C(=O)c2cccc(NC(=O)c3ccc(-c4nccs4)cc3)c2O[C@@H]1CN(C)CC1CCCCC1	-35	17	37	·	·	·	·
C/C=C/c1ccc2c(c1)O[C@@H](CN(C)C(=O)c1cccc(F)c1)[C@@H](C)CN([C@@H](C)CO)S2(=O)=O	-58	0	?	86	31	13	?
Cc1ccc(S(=O)(=O)N(C)C[C@H]2OCc3cnnn3CCCC(=O)N([C@H](C)CO)C[C@@H]2C)cc1	-15	1	-58	·	·	·	·
C[C@@H]1CN([C@H](C)CO)S(=O)(=O)c2ccc(C3=CCCC3)cc2O[C@@H]1CN(C)Cc1ccccc1	20	6	109*	100*	55	16	107*
CC(C)(O)C#Cc1ccc([C@H]2[C@@H](CO)N3CCCCN(C(=O)c4ccc(F)cc4)C[C@H]23)cc1	-69	-1	112*	48	13	-13	-7
COc1ccc2c3c(n(C)c2c1)[C@H](CO)N(Cc1ccc(Cl)cc1)CC31CN(CC2CC2)C1	-58	22	·	·	·	·	·
C/C=C/c1ccc2c(c1)[C@H]1[C@H](CCN1S(=O)(=O)c1ccccc1F)[C@H](CO)N2	-68	5	56	·	·	·	·
COc1cccc(C#Cc2cnc3c(c2)C(=O)N([C@H](C)CO)C[C@H](C)[C@H](CN(C)C(=O)C2CCC2)O3)c1	-32	9	64	·	·	·	·
O=S(=O)(c1ccccc1)N1CC[C@@H]2[C@H](CO)Nc3ccc(-c4ccccc4F)cc3[C@@H]21	27	66	109*	90	97*	23	52*
O=C(C[C@@H]1C[C@H]2c3cc(NS(=O)(=O)c4ccc(F)cc4)ccc3O[C@H]2[C@H](CO)O1)NCc1ccc(Oc2ccccc2)cc1	-47	·	47	·	·	·	·
CN(C)CC#Cc1ccc([C@@H]2[C@@H](CO)N3CCCCN(C(=O)Nc4ccccc4F)C[C@@H]23)cc1	-42	5	34	·	·	·	·
COc1ccc(NC(=O)Nc2ccc3c(c2)C(=O)N([C@H](C)CO)C[C@@H](C)[C@H](CN(C)Cc2ccc4c(c2)OCO4)OCCCC[C@H](C)O3)cc1	-71	-3	42	·	·	·	·
C[C@@H](NC(=O)C[C@H]1CC[C@H]2[C@@H](COC[C@@H](O)CN2Cc2ccc(C(F)(F)F)cc2)O1)c1ccccc1	9	1	?	66	61	12	8
COCC#Cc1cnc2c(c1)C(=O)N([C@H](C)CO)C[C@@H](C)[C@H](CN(C)C(=O)Cc1ccncc1)O2	13	-3	-19	·	·	·	·
SMILES	Pf Dd2 growth	C diff HTS	T cruzi growth-1	T cruzi growth-2	T cruzi growth-3	3T3 cytotox	NIH3T3 tox 2
N#Cc1ccc(-c2ccc3c(c2)[C@@H]2[C@@H](CCN2C(=O)C2CC2)[C@@H](CO)N3)cc1	6	2	104*	107*	85	-3	35*
CCC(=O)N(C)C[C@H]1Oc2ncc(/C=C/c3ccccc3)cc2C(=O)N([C@@H](C)CO)C[C@@H]1C	-3	-9	16	·	·	·	·
COCC(=O)N(C)C[C@H]1Oc2ncc(-c3ccc(F)cc3)cc2C(=O)N([C@H](C)CO)C[C@H]1C	32	1	-4	·	·	·	·
Cc1ccccc1-c1ccc([C@H]2[C@@H](CO)N3CCCCN(Cc4cccnc4)C[C@H]23)cc1	-65	3	109*	106*	91	46*	106*
O=C(C[C@H]1CC[C@@H](NC(=O)Nc2cc(F)ccc2F)[C@H](CO)O1)Nc1ccc(-c2ccccc2)cc1	-7	·	132*	106*	75	23	32*
Cc1ccc(S(=O)(=O)N(C)C[C@@H]2OCCCC[C@@H](C)Oc3ccc(NS(=O)(=O)c4cccs4)cc3C(=O)N([C@H](C)CO)C[C@H]2C)cc1	-58	·	59	·	·	·	·
C[C@@H]1CCCCO[C@H](CN(C)S(=O)(=O)c2ccc(Cl)cc2)[C@H](C)CN([C@@H](C)CO)C(=O)c2cc(NC(=O)C3CCCCC3)ccc2O1	-80	-7	108*	103*	84	-8	24
CCCNC(=O)N1CC2(CN(C(C)=O)C2)c2c(n(C)c3cc(OC)ccc23)[C@@H]1CO	51	-4	·	·	·	·	·
O=S(=O)(c1cccs1)N1CCCCN2[C@@H](CO)[C@@H](c3ccc(/C=C/c4ccccc4)cc3)[C@@H]2C1	-29	55	74	·	·	·	·
C[C@H](CO)N1C[C@H](C)[C@H](CN(C)C(=O)Nc2ccc3c(c2)OCO3)OCCCC[C@H](C)Oc2ccc(NS(=O)(=O)c3ccccc3)cc2C1=O	-35	0	101*	107*	40	6	-5

Screening results from PubChem BioAssay.
